This experiment in a line: Vero cells viability counterscreen for qRT-PCR qHTS assay of selected Zika virus inhibitors. The text has this:
Assay Submitters (PI): Avindra Nath, Ph.D., National Institute of Neurological Disorders and Stroke (NINDS), Bethesda, MD Radhakrishnan Padmanabhan, Ph.D., Georgetown University (GU), Washington D.C. Zika Virus causes congenital defects, including microcephaly and is associated with Guillain-Barre syndrome, eningoencephalitis and myelitis in infected adult. […] Using a target-based approach, we hope to establish a screening paradigm to uncover novel, cell-active NS2B-NS3 protease (Zika Virus) specific inhibitors from NCATS' collection of small molecules using qHTS. […] Four assay panel was created to identify potential Zika Virus inhibitors. Namely, (1) GU unlinked NS2B-NS3 AMC tagged protease qHTS, (2) GU unlinked NS2B-NS3 Rhodamine tagged protease qHTS, (3) NINDS linked NS2B-NS3 AMC tagged protease qHTS, (4) NINDS linked NS2B-NS3 Rhodamine tagged protease qHTS. Inhibitors of the Zika virus primary screens are confirmed using qRT-PCR secondary assays, mCherry orthogonal assay, and Vero cells viability counterscreen. Cytotoxic compounds identified in the Vero cell viability counterscreen were excluded from the list of potential Zika virus inhibitors. Early Translation Branch (ETB) National Center for Advancing Translational Sciences (NCATS), Rockville, MD National Institute of Health (NIH), Bethesda, Maryland
Vero Cell Viability Assay: Vero cell cytotoxicity was determined using a luminescent readout with CellTiter Glo reagent (Promega, Madison, WI), which is based on measuring the ATP content within cells. Briefly, 4 uL of Vero cells at 2.5 x 10^5 cells/mL in DMEM containing 4% FBS were dispensed into 1536-well solid bottom tissue treated white plate using a Multidrop Combi dispenser (Thermo Scientific). Plates were incubated at 37 degrees C, 95% humidity, and 5% CO2 overnight to allow for cell attachment. Compounds were dissolved in DMSO at different concentrations and transferred via pintool (Wako Automation), for a final concentration of 57 uM - 0.029 uM. Plates were again incubated for 24 hours, followed by a 2 uL addition of CellTiter Glo. Finally, plates were incubated for 30 minutes at 37 degrees C and 5% CO2 before being read on a ViewLux (Perkin Elmer) for luminescence.

Data on nine compounds can be found in PubChem BioAssay AID1347170 (National Center for Advancing Translational Sciences (NCATS), 2019).

Results filed as inconclusive are left out. Activity calls are given as the source filed them. Calls follow the shape of the dose curve; as a rule, active = well fitted cell-killing curve with a large enough effect; inconclusive = small, poorly fitted or top-dose-only effect, or another doubt; inactive = flat fitted curve, though single readings scatter.

On to `C[C@]12CC[C@@H]3c4ccc(OC(=O)N(CCCl)CCCl)cc4CC[C@H]3[C@@H]1CC[C@@H]2O`, for which the result was inactive. The value for `Oc1c(Cl)c(Cl)c(Cl)c(Cl)c1Cl` was “inactive”; that for `CC(=O)c1c(O)c(C)c(O)c(Cc2c(O)c3c(c(C(=O)/C=C/c4ccccc4)c2O)OC(C)(C)C=C3)c1O` was “inactive”. The value for `CCCCCOc1cc2c(cc1-c1cc(/C=C/C(=O)O)ccc1O)C(C)(C)CCC2(C)C` was “inactive”; that for `Cc1cc(SCc2sc(-c3ccc(C(F)(F)F)c(F)c3)nc2C)ccc1OCC(=O)O` was “inactive”.

On to `CN(C)[C@@H]1C(=O)C(C(N)=O)=C(O)[C@@]2(O)C(=O)C3=C(O)c4c(O)cccc4[C@@](C)(O)[C@H]3C[C@@H]12`, for which the compound was called inactive. For `CN(C)[C@@H]1C(=O)C(C(N)=O)=C(O)[C@@]2(O)C(=O)C3=C(O)c4c(O)ccc(Cl)c4[C@@](C)(O)[C@H]3C[C@@H]12` the value was “inactive”. Take `O=C1OC(c2ccc(O)c(S(=O)(=O)O)c2)(c2ccc(O)c(S(=O)(=O)O)c2)c2c(Br)c(Br)c(Br)c(Br)c21`: the outcome was inactive. As to `O=C(Nc1ccc(Br)cc1)c1cc(Br)cc(Br)c1O`, the call was inactive.
